# Measured values: the supplement of paper PMC9694430
# “And” between values parts separate entries of the source, which are not always exact repeats. Equal entries are not always repeated.
# Legend:
# Assay in all cases: thermal shift delta Tm vs DMSO control; higher = stronger stabilization (binding)
# Settings in all cases: 12.5 µM; protein concentration 2 µM
# [1] = test system: LOC_OS01G01410-cb001
# In short: (§1)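 The melting temperature shift given here is a triplicate mean, measured against protein that received only DMSO. Melting temperatures came from Boltzmann fits of differential scanning fluorimetry data on E. coli-expressed, purified rice kinase domain constructs. Each 19.5 μl well contained 2 μM kinase, 100 mM potassium phosphate pH 7.5, 150 mM NaCl, 10% glycerol, 5 × SYPRO Orange and compound in DMSO. Plates were scanned from 25°C to 95°C at 0.05°C/s.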
# [2] = test system: LOC_OS01G02750-cb003
# In short: as §1
# [3] = test system: LOC_OS01G10900-cb004
# In short: as §1
# [4] = test system: LOC_OS01G13800-cb001
# In short: as §1
# [5] = test system: LOC_OS01G14860-cb001
# In short: as §1
# [6] = test system: LOC_OS01G21960-cb002
# In short: as §1
# [7] = test system: LOC_OS01G39600-cb002
# In short: as §1
# [8] = test system: LOC_OS01G48390-cb002
# In short: as §1
# [9] = test system: LOC_OS01G51400-cb002
# In short: as §1
# [10] = test system: T1, LOC_OS01G52050-cb004
# T1 sequence (whole entry): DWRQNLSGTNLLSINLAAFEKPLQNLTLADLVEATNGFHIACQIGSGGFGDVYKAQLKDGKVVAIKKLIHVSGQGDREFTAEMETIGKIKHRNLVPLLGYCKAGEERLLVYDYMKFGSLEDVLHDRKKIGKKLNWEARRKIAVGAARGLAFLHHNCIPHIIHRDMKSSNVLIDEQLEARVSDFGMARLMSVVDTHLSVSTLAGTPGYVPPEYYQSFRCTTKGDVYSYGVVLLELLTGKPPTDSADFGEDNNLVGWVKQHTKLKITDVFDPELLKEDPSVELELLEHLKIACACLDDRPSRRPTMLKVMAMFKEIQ
# In short: as §1
SMILES,thermal shift delta Tm [1],thermal shift delta Tm [2],thermal shift delta Tm [3],thermal shift delta Tm [4],thermal shift delta Tm [5],thermal shift delta Tm [6],thermal shift delta Tm [7],thermal shift delta Tm [8],thermal shift delta Tm [9],thermal shift delta Tm [10]
Cn1cnc2c(F)c(Nc3ccc(Br)cc3Cl)c(C(=O)NOCCO)cc21 [Selumetinib (AZD6244)],0.81 °C,-0.16 °C,0.43 °C,0.45 °C,0.22 °C,0.07 °C,0.25 °C,1.04 °C,0.36 °C,0.08 °C
CS(=O)(=O)CCNCc1ccc(-c2ccc3ncnc(Nc4ccc(OCc5cccc(F)c5)c(Cl)c4)c3c2)o1,1.42 °C,0.57 °C,-0.68 °C,0.49 °C,0.2 °C,0.5 °C,0.33 °C,0.41 °C,0.31 °C,0.63 °C
COc1cc2ncnc(Nc3ccc(Cl)cc3F)c2cc1OC,0.69 °C,0.81 °C,0.27 °C,0.26 °C,0.32 °C,0.85 °C,1.07 °C,0.9 °C,0.46 °C,0.58 °C
CCCCCCCCCCCCCCCCn1cc[n+](Cc2ccccc2)c1C,-2.01 °C,-7.84 °C,-4.55 °C,-6.34 °C,-18.6 °C,-3.32 °C,-5.39 °C,-5.85 °C,-9.26 °C,-3.57 °C
CCN(C)S(=O)(=O)Nc1ccc(F)c(C(=O)c2c[nH]c3ncc(-c4cnc(C5CC5)nc4)cc23)c1F,1.92 °C,0.92 °C,1.18 °C,0.03 °C,2.04 °C,0.51 °C,3.55 °C,1.01 °C,0.11 °C,0.72 °C
C=CC(=O)Nc1cccc(Nc2nc(Nc3ccc(OCCOC)cc3)ncc2F)c1,3.05 °C,0.97 °C,1.01 °C,-0.85 °C,3.77 °C,2.29 °C,-1.51 °C,1.44 °C,0.59 °C,3.59 °C
C[C@@H]1CN(CC(=O)Nc2ccc3c(c2)Cc2cccc(-c4cc(=O)cc(N5CCOCC5)o4)c2S3)C[C@H](C)O1,0.15 °C,1.53 °C,0.85 °C,0.28 °C,1.89 °C,0.63 °C,-0.34 °C,0.3 °C,0.05 °C,0.42 °C
CNS(=O)(=O)C[C@H]1CC[C@H](N(C)c2[nH]cnc3nccc2-3)CC1 [Oclacitinib],0.92 °C,1.16 °C,0.3 °C,0.42 °C,2.09 °C,0.79 °C,1.81 °C,2.77 °C,0.26 °C,1.43 °C
Cc1ccc(NC(=O)c2ccc(CN3CCN(C)CC3)cc2)cc1Nc1nc(-c2cccnc2)cs1 [Masitinib (AB1010)],1.11 °C,0.48 °C,0.92 °C,0.24 °C,0.16 °C,0.26 °C,-0.05 °C,0.15 °C,-0.06 °C,-0.18 °C
Cc1ccc(NC(=O)c2cccc(C(C)(C)C#N)c2)cc1Nc1ccc2ncn(C)c(=O)c2c1,0.91 °C,0.97 °C,0.69 °C,0.2 °C,0.47 °C,0.52 °C,0.04 °C,1.13 °C,0.61 °C,0.4 °C
C=C[C@@](C)(/C=C/c1ccc(O)cc1)CCC=C(C)C [Bakuchiol],1 °C,1.1 °C,1.06 °C,0.03 °C,0.91 °C,0.52 °C,0.57 °C,0.85 °C,0.52 °C,3.47 °C
Cc1cnc(-c2cnc(NCCNc3ccc(C#N)cn3)nc2-c2ccc(Cl)cc2Cl)[nH]1,0.25 °C and -0.35 °C,1.32 °C and 0.93 °C,0.52 °C and -0.13 °C,0.39 °C and 0.37 °C,7.39 °C and 7.4 °C,1.7 °C and 1.69 °C,0.07 °C and 1.56 °C,0.47 °C and 0.64 °C,0.25 °C and 0.6 °C,0.73 °C and 0.53 °C
Cc1c(Cn2c(C)nc3c(C(=O)O)cc(N4CCOCC4)cc32)cccc1C(F)(F)F,0.42 °C,2.18 °C,0.15 °C,-0.48 °C,-0.01 °C,0.56 °C,0.55 °C,5.45 °C,0.63 °C,-0.39 °C
CN(C)CCCn1cc(C2=C(c3c[nH]c4ccccc34)C(=O)NC2=O)c2ccccc21,0.25 °C,0.71 °C,0.3 °C,0.25 °C,1.17 °C,2.73 °C,0.78 °C,-0.07 °C,0.26 °C,-0.04 °C
Cc1cc(C(=O)NOCCO)c(Nc2ccc(I)cc2F)n(C)c1=O,0.56 °C,0.29 °C,0.4 °C,0.2 °C,0.16 °C,0.85 °C,-0.46 °C,0.25 °C,-0.04 °C,-0.21 °C
Cc1cc(Nc2cc(N3CCN(C)CC3)nc(/C=C/c3ccccc3)n2)n[nH]1 [ENMD-2076 L-(+)-Tartaric acid],2.38 °C,2.56 °C,1.86 °C,-0.25 °C,4.33 °C,2.63 °C,1.94 °C,3.3 °C,0.81 °C,4.1 °C
COc1ccc(C(=O)Nc2sc3c(c2C(N)=O)CCCC3)cc1OC,0.61 °C,0.58 °C,0.36 °C,0.6 °C,0.19 °C,0.49 °C,0.46 °C,0.85 °C,0.45 °C,1.28 °C
c1cncc(CN2CCC(n3ncc4c(N5CCOCC5)nc(-c5ccc6[nH]ccc6c5)nc43)CC2)c1,0.33 °C,-0.32 °C,0.65 °C,0.33 °C,0.21 °C,0.55 °C,0.03 °C,0.18 °C,0.45 °C,-0.01 °C
CCCS(=O)(=O)Nc1ccc(F)c(C(=O)c2c[nH]c3ncc(Cl)cc23)c1F,2.48 °C,2.88 °C,1.45 °C,-0.05 °C,0.85 °C,0.52 °C,2.73 °C,3.29 °C,0.32 °C,1.3 °C
Nc1cccc(S(=O)(=O)N2CCCN(S(=O)(=O)c3ccc4c(c3)OCCO4)CC2)c1,0.49 °C,1.98 °C,0.15 °C,0.22 °C,0.23 °C,0.8 °C,-0.77 °C,3.24 °C,0.46 °C,0.19 °C

SMILES,thermal shift delta Tm [1],thermal shift delta Tm [2],thermal shift delta Tm [3],thermal shift delta Tm [4],thermal shift delta Tm [5],thermal shift delta Tm [6],thermal shift delta Tm [7],thermal shift delta Tm [8],thermal shift delta Tm [9],thermal shift delta Tm [10]
CC(C)(C)c1nc(-c2ccc(NC(=O)Nc3cccc(C(F)(F)F)c3)c3ccccc23)c2c(N)nccn12 [kira6],0.7 °C,9.79 °C,0.45 °C,1.09 °C,1.63 °C,2.1 °C,1.51 °C,1.52 °C,0.79 °C,5.68 °C
CNC(=O)c1ccc(C)c(-n2c(C)cc(OCc3ccc(F)cc3F)c(Br)c2=O)c1,-0.05 °C,0.1 °C,0.26 °C,0.31 °C,-0.06 °C,0.34 °C,-0.13 °C,0.65 °C,0.44 °C,0.41 °C
C[C@@]1(C(=O)Nc2ccc(F)nc2)CCCN1c1nc(Nc2cc(C3CC3)n[nH]2)c2cccn2n1,1.85 °C,3.65 °C,0.11 °C,0.04 °C,3.52 °C,0.38 °C,4.9 °C,1.12 °C,0.67 °C,0.49 °C
CO[C@@H](C(=O)N1Cc2[nH]nc(NC(=O)c3ccc(N4CCN(C)CC4)cc3)c2C1)c1ccccc1,3 °C,1.69 °C,6.13 °C,-0.31 °C,0.54 °C,0.38 °C,1.14 °C,3.55 °C,0.01 °C,0.36 °C
"Nc1cc(C(F)(F)F)c(-c2cc(N3CCOCC3)nc(N3CCOCC3)n2)cn1 [Buparlisib (BKM120, NVP-BKM120)]",0.58 °C,0.22 °C,0.31 °C,0.04 °C,0.19 °C,0.6 °C,0.55 °C,0.7 °C,0.92 °C,0.06 °C
CCOC(=O)c1cnc2ccc(-c3cncc(NS(=O)(=O)c4ccccc4)c3)cn12,1.19 °C,2.3 °C,1.17 °C,0.29 °C,0.13 °C,1.06 °C,0.33 °C,0.35 °C,0.6 °C,0.54 °C
CN(C)C/C=C/C(=O)Nc1cc2c(Nc3ccc(F)c(Cl)c3)ncnc2cc1O[C@H]1CCOC1 [Afatinib (BIBW2992)],1.12 °C,-0.19 °C,4 °C,0.13 °C,2.91 °C,-0.28 °C,1.11 °C,2.17 °C,0.41 °C,0.75 °C
CCN1CCN(Cc2ccc(Nc3ncc(F)c(-c4cc(F)c5nc(C)n(C(C)C)c5c4)n3)nc2)CC1,1.5 °C,2.83 °C,4.97 °C,-0.66 °C,7.4 °C,3.11 °C,0.45 °C,1.47 °C,0.13 °C,1.08 °C
CC1Oc2cc(cnc2N)-c2c(nn(C)c2C#N)CN(C)C(=O)c2ccc(F)cc21 (stereo not given),0.52 °C,1.64 °C,0.21 °C,-0.23 °C,0.3 °C,-0.18 °C,-0.18 °C,2.07 °C,0.44 °C,0.41 °C
N#Cc1cccc(-c2c[nH]c3ncnc(N4CCOCC4)c23)c1,0.72 °C,2.58 °C,0.72 °C,0.32 °C,1.47 °C,1 °C,1.94 °C,0.73 °C,0.58 °C,1.08 °C
Cn1cc(-c2ccc3nnc(Sc4ccc5ncccc5c4)n3n2)cn1,0.49 °C,0.09 °C,3.13 °C,-0.11 °C,-0.13 °C,0.18 °C,0.17 °C,0.29 °C,0.08 °C,0.42 °C
S=C(NCc1ccc2c(c1)OCO2)N1CCN(c2ncnc3c2oc2ccccc23)CC1 [Amuvatinib (MP-470)],0.66 °C,-0.56 °C,0.77 °C,1.03 °C,0.42 °C,0.46 °C,0.21 °C,0.88 °C,0.31 °C,1.3 °C
C[C@]1(O)C[C@@H](c2nc(-c3ccc4ccc(-c5ccccc5)nc4c3)c3c(N)nccn32)C1 [Linsitinib (OSI-906)],1.14 °C,-0.88 °C,0.14 °C,0.82 °C,0.26 °C,0.9 °C,1.68 °C,0.41 °C,0.44 °C,-0.16 °C
Cc1ccc(C(=O)Nc2ccc(CN3CCN(C)CC3)c(C(F)(F)F)c2)cc1C#Cc1cnc2[nH]ncc2c1 [GZD824 Dimesylate],4.32 °C,3.52 °C,5.49 °C,-0.24 °C,6.49 °C,1.24 °C,22.8 °C,2.71 °C,0.45 °C,3.71 °C
Oc1ccc(Nc2nc(-c3ccc(Cl)cc3)cs2)cc1,1.11 °C,3.1 °C,0.5 °C,0.46 °C,1.41 °C,-0.09 °C,4.96 °C,1.3 °C,1.51 °C,3.09 °C
Nc1ccc(-c2ccc3ncc4ccc(=O)n(-c5cccc(C(F)(F)F)c5)c4c3c2)cn1 [Torin 2],1.14 °C,1.23 °C,-0.05 °C,-0.87 °C,2.07 °C,1.41 °C,0.74 °C,0.94 °C,0.41 °C,0.7 °C
Clc1ccc(Nc2nnc(Cc3ccncc3)c3ccccc23)cc1 [Vatalanib (PTK787) 2HCl],0.99 °C,0.12 °C,-0.92 °C,0.36 °C,0.31 °C,0.21 °C,0.01 °C,0.44 °C,-0.2 °C,0.04 °C
CO[C@H]1CC[C@H](N2C(=O)CNc3ncc(-c4ccc(C(C)(C)O)nc4)nc32)CC1,0.1 °C,-0.2 °C,-0.9 °C,0.15 °C,0.82 °C,1.01 °C,-1.7 °C,-0.27 °C,0.12 °C,-1.81 °C
COc1ccc(CCNCc2ccc(OCc3ccc(Cl)nc3)c(OC)c2)cc1OC,0.02 °C,0.3 °C,0.52 °C,0.46 °C,0.35 °C,0.01 °C,0.48 °C,0.52 °C,-0.03 °C,-0.18 °C
